Test systems include DU-145 prostate; K-562 leukemia; MALME-3M melanoma; MDA-MB-231 breast; RXF 393 renal; SF-268 CNS; SF-295 CNS; SF-539 CNS; UACC-257 melanoma; M14 melanoma.
What all share (experiment): NCI-60 one-dose screen, 48 h (100 = growth as untreated, 0 = no growth, -100 = all killed)

Each structure is given as a SMILES string. Values joined by “and” are separate entries in the source; they are usually repeats but may differ in a detail not shown here. Equal entries are not always repeated. Compounds without any hit were thinned out: in the full panel of roughly 83,000, 20% have a hit.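 Percent growth is the endpoint: 0 to 100 indicates growth inhibition (40 means 60% inhibition), 0 means no net growth, and negative values indicate cell death.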 Active and inactive are the calls of the source. Rule for the calls: active = growth percent below 10; inactive = the rest.

As to `CCCCCCCCCCCCCCCC[N+](C)(C)CCN(Cc1ccc(OC)cc1)c1ncccn1`, the growth was -100% (active) and 69.4% (inactive) with DU-145 prostate (10 µM unless noted); 35.5% (inactive) in the assay with K-562 leukemia (10 µM unless noted); -70.3% (active) and 43.8% (inactive) in the assay with MALME-3M melanoma (10 µM unless noted); -82.5% (active) and 47.1% (inactive) with MDA-MB-231 breast (10 µM unless noted); -58.4% (active) and -49.8% (active) in the assay with RXF 393 renal (10 µM unless noted); -92.9% (active) and 38% (inactive) in the assay with SF-268 CNS (10 µM unless noted). Moreover, the growth in the assay on SF-295 CNS (10 µM unless noted) is -90.6% (active); in the assay with SF-539 CNS (10 µM unless noted) it was -91.3% (active) and 71.2% (inactive); with UACC-257 melanoma (10 µM unless noted), 25.2% (inactive) and 28.7% (inactive); in the assay on M14 melanoma (10 µM unless noted), -62.6% (active) and -17.7% (active).
As for `COc1ccc(CN2CCc3c(Cl)nc(N)nc3C2=O)c(OC)c1`, the growth is 20.8% [100 µM] (inactive) in the assay with DU-145 prostate (10 µM unless noted); 14.8% [100 µM] (inactive) with K-562 leukemia (10 µM unless noted); 27.8% [100 µM] (inactive) in the assay with MALME-3M melanoma (10 µM unless noted); 6.36% [100 µM] (active) in the assay with MDA-MB-231 breast (10 µM unless noted); -20.2% [100 µM] (active) with RXF 393 renal (10 µM unless noted); -22.4% [100 µM] (active) with SF-268 CNS (10 µM unless noted). The growth in the assay with SF-295 CNS (10 µM unless noted) was 41.6% [100 µM] (inactive); with SF-539 CNS (10 µM unless noted), -25.3% [100 µM] (active); with UACC-257 melanoma (10 µM unless noted) it was 25.5% [100 µM] (inactive); with M14 melanoma (10 µM unless noted), -70.8% [100 µM] (active).
In the case of `CCN(CC)CCOc1ccccc1C`, the growth was 113% (inactive) in the assay on DU-145 prostate (10 µM unless noted); 97.5% (inactive) in the assay with K-562 leukemia (10 µM unless noted); 105% (inactive) in the assay with MALME-3M melanoma (10 µM unless noted); 103% (inactive) in the assay with MDA-MB-231 breast (10 µM unless noted); 160% (inactive) in the assay with RXF 393 renal (10 µM unless noted); 120% (inactive) with SF-268 CNS (10 µM unless noted). For the same molecule, the growth in the assay with SF-295 CNS (10 µM unless noted) is 101% (inactive); in the assay with SF-539 CNS (10 µM unless noted), 93.7% (inactive); with UACC-257 melanoma (10 µM unless noted) it was 106% (inactive); in the assay with M14 melanoma (10 µM unless noted), 98.8% (inactive).
Consider `COc1ccc(C(=O)/C=C/c2ccc(OCc3cccc(C(F)(F)F)c3)c(OC)c2)cc1OC`, for which the growth is 72.7% (inactive) in the assay on DU-145 prostate (10 µM); 19.4% (inactive) in the assay on DU-145 prostate (100 µM); 39.1% (inactive) in the assay on K-562 leukemia (10 µM); 12.2% (inactive) in the assay with K-562 leukemia (100 µM); 97.7% (inactive) in the assay on MALME-3M melanoma (10 µM); 23.5% (inactive) with MALME-3M melanoma (100 µM). In addition, the growth in the assay on MDA-MB-231 breast (10 µM) was 79.9% (inactive); in the assay with MDA-MB-231 breast (100 µM) it was -12.9% (active); with RXF 393 renal (10 µM), 97.7% (inactive); in the assay with RXF 393 renal (100 µM) it was -13% (active); in the assay on SF-268 CNS (10 µM), 86.4% (inactive); in the assay with SF-268 CNS (100 µM) it was 14.6% (inactive). Besides, the growth in the assay on SF-295 CNS (10 µM) was 98.2% (inactive); with SF-295 CNS (100 µM), 21.7% (inactive); in the assay on SF-539 CNS (10 µM) it was 103% (inactive); in the assay on SF-539 CNS (100 µM), 12% (inactive); in the assay on UACC-257 melanoma (10 µM), 93.9% (inactive); in the assay on UACC-257 melanoma (100 µM) it was 28.7% (inactive). Moreover, the results for the growth with M14 melanoma (10 µM) and in the assay on M14 melanoma (100 µM) were 85.3% (inactive) and 35.4% (inactive), respectively.
For the molecule `CC(=O)/C=C/c1ccc(N(C)Cc2ccc(C(C)(C)C)cc2)cc1`, the growth is 96.6% (inactive) with DU-145 prostate (10 µM); 0.731% (active) with DU-145 prostate (100 µM); 59.5% (inactive) in the assay with K-562 leukemia (10 µM); -12.4% (active) in the assay with K-562 leukemia (100 µM); 89.3% (inactive) with MALME-3M melanoma (10 µM); -88.1% (active) in the assay on MALME-3M melanoma (100 µM). The growth with MDA-MB-231 breast (10 µM) is 103% (inactive); with MDA-MB-231 breast (100 µM), -70.6% (active); with RXF 393 renal (10 µM), 106% (inactive); in the assay on RXF 393 renal (100 µM) it was -90.6% (active); in the assay with SF-268 CNS (10 µM), 102% (inactive); with SF-268 CNS (100 µM), -76.8% (active). Also, the growth is 88.9% (inactive) in the assay on SF-295 CNS (10 µM); -30.4% (active) with SF-295 CNS (100 µM); 98.9% (inactive) in the assay on SF-539 CNS (10 µM); -69% (active) with SF-539 CNS (100 µM); 84.6% (inactive) in the assay on UACC-257 melanoma (10 µM); -76.5% (active) in the assay with UACC-257 melanoma (100 µM). The values for the growth with M14 melanoma (10 µM) and with M14 melanoma (100 µM) were 79.5% (inactive) and -65.3% (active), respectively.
Turning to `O=C(/C=C/c1cccc(Oc2ccc(Cl)cc2)c1)c1ccccc1`, the growth was 95.3% (inactive) in the assay on DU-145 prostate (10 µM); -98.4% (active) in the assay with DU-145 prostate (100 µM); 31.6% (inactive) in the assay with K-562 leukemia (10 µM); -29% (active) in the assay with K-562 leukemia (100 µM); 102% (inactive) in the assay with MALME-3M melanoma (10 µM); -85.2% (active) in the assay on MALME-3M melanoma (100 µM). Further, the growth with MDA-MB-231 breast (10 µM) is 113% (inactive); in the assay with MDA-MB-231 breast (100 µM) it was -61.9% (active); in the assay with RXF 393 renal (10 µM), 101% (inactive); in the assay with RXF 393 renal (100 µM), -68.2% (active); with SF-268 CNS (10 µM) it was 101% (inactive); with SF-268 CNS (100 µM), -78.3% (active). Moreover, the growth was 94.9% (inactive) in the assay on SF-295 CNS (10 µM); -95.3% (active) with SF-295 CNS (100 µM); 99.8% (inactive) with SF-539 CNS (10 µM); -92.3% (active) in the assay on SF-539 CNS (100 µM); 101% (inactive) with UACC-257 melanoma (10 µM); -86.8% (active) with UACC-257 melanoma (100 µM). Besides, the growth was 89.5% (inactive) with M14 melanoma (10 µM) and -54.4% (active) in the assay on M14 melanoma (100 µM).
Regarding `[Cu+].[NH-][C@H]1C[N-]C(=O)[C@H]([C@H]2CCN=C(N)N2)[N-]C(=O)/C(=C\NC(N)=O)[N-]C(=O)[C@H](CNC(=O)C[C@@H](N)CCCN)[N-]C(=O)[C@H](CO)[N-]C1=O`, the growth was 112% (inactive) in the assay with DU-145 prostate (10 µM unless noted); 101% (inactive) with K-562 leukemia (10 µM unless noted); 101% (inactive) with MALME-3M melanoma (10 µM unless noted); 101% (inactive) with MDA-MB-231 breast (10 µM unless noted); 105% (inactive) with RXF 393 renal (10 µM unless noted); 107% (inactive) in the assay on SF-268 CNS (10 µM unless noted). The growth in the assay on SF-295 CNS (10 µM unless noted) is 99.6% (inactive); in the assay on SF-539 CNS (10 µM unless noted) it was 106% (inactive); in the assay with UACC-257 melanoma (10 µM unless noted), 99.8% (inactive); in the assay with M14 melanoma (10 µM unless noted), 104% (inactive).
For `CC(=O)c1nn(-c2ccccc2)/c(=N/N=Cc2cn(-c3ccccc3)nc2-c2cc3ccccc3oc2=O)s1`, the growth in the assay with DU-145 prostate (10 µM unless noted) was 107% (inactive); in the assay with K-562 leukemia (10 µM unless noted), 98.5% (inactive); in the assay on MALME-3M melanoma (10 µM unless noted) it was 104% (inactive); in the assay on MDA-MB-231 breast (10 µM unless noted), 82.6% (inactive); with RXF 393 renal (10 µM unless noted), 111% (inactive); in the assay with SF-268 CNS (10 µM unless noted), 104% (inactive). Also, the growth in the assay with SF-295 CNS (10 µM unless noted) was 103% (inactive); in the assay with SF-539 CNS (10 µM unless noted), 99.6% (inactive); with UACC-257 melanoma (10 µM unless noted) it was 108% (inactive); in the assay on M14 melanoma (10 µM unless noted), 97.4% (inactive).
`O=C1C(=C(O)c2ccccc2)C(=O)c2ccccc21`: the growth in the assay with DU-145 prostate (10 µM unless noted) was 104% (inactive); in the assay on K-562 leukemia (10 µM unless noted) it was 95.4% (inactive); in the assay with MALME-3M melanoma (10 µM unless noted), 103% (inactive); in the assay on MDA-MB-231 breast (10 µM unless noted), 107% (inactive); in the assay with RXF 393 renal (10 µM unless noted) it was 135% (inactive); in the assay on SF-268 CNS (10 µM unless noted) it was 95.2% (inactive). Also, the growth in the assay with SF-295 CNS (10 µM unless noted) was 105% (inactive); in the assay on SF-539 CNS (10 µM unless noted), 100% (inactive); with UACC-257 melanoma (10 µM unless noted), 108% (inactive); in the assay on M14 melanoma (10 µM unless noted) it was 102% (inactive).

These data come from PubChem BioAssay (NCI).
